# According to PubChem BioAssay AID938 (National Center for Advancing Translational Sciences (NCATS), 2007):
# Several values for one entry are separate records, joined by “and”; a condition that tells them apart may be missing. Equal entries are not always repeated. Hit rate of the full screen: of about 73,000 compounds, about 1,800 (2.5%) were called active. Roughly 13% stayed inconclusive and do not appear here. Shown is part of a subset that was picked to be rich in actives. Values without a mark were called inactive. Calls follow the shape of the dose curve; as a rule, active = well fitted activation curve with a large enough effect; inconclusive = small, poorly fitted or top-dose-only effect; inactive = no such curve, though single readings can be large or run the other way.
# Assay: qHTS Assay for Agonists of the Thyroid Stimulating Hormone Receptor: Activators of Intracellular cAMP Concentrations in Parental HEK 293; also: nearly all actives have a fitted effect of over 55% in size; as to activation: % of control where 0% means no effect
# Details: parental HEK293 CNG cAMP sensor, membrane potential fluorescence; series mostly up to 57.1 µM; activation: at the top concentration
# Text: NIH Chemical Genomics Center [NCGC]
# NIH Molecular Libraries Screening Centers Network [MLSCN]
# PI Name: Dr. Marvin Gershengorn
# This cell based assay utilized a cyclic nucleotide gated ion channel (CNG) as a biosensor for cAMP induction. HEK 293 cells stably expressing the modified CNG were purchased from BD biosciences (http://www.atto.com/products/actone/features_benefits.shtml) . Stimulation of cAMP production causes the CNG to open and subsequent membrane depolarization to occur. A fluorescent membrane potential dye (BD biosciences) was utilized to detect cAMP stimulation in cells.
# The cells were maintained in DMEM medium (Invitrogen) containing 10 % FBS (Hyclone), 100 units/ml Penicillin, 100 ug/ml Streptomycin (Invitrogen), and 250 ug/ml Geneticin (Invitrogen) and 1 ug/ml Puromycin (Invitrogen) at 37C in 5% CO2. This assay was used as a counterscreen to "qHTS Assay for Agonists of the Thyroid Stimulating Hormone Receptor", to control for compounds signaling through endogenous receptors and other targets of HEK 293 cells.
# NCGC Assay Protocol Summary:
# High Throughput Screening. Freshly passaged cells were dispensed into 1536-well assay plates at 4 ul/well in DMEM containing phenol red (Invitrogen), 10% FCS (Hyclone), and 100 units/ml Penicillin, 100 ug/ml Streptomycin (Invitrogen) and incubated at 37 C with 5% CO2 for 20 to 36 hrs before the robotic screening. The screen was initiated by addition of 4 ul/well membrane potential dye containing 100 uM RO 20-1724 (Sigma Aldrich), followed by 60 min incubation at room temperature to allow for dye equilibration across the cell membrane. 23 nl/well compound or control was then added to the assay plates, which were incubated for additional 30 min before reading a Envision fluorescence plate reader (Perkin Elmer) in bottom-read mode for fluorescence intensity (emission at 590 nm).
# Keywords: cAMP, CNG Ion Channel, quantitative high throughput screening, qHTS, HTS, probe identification, CNG, cAMP, cyclic nucleotide gated ion channel PubChem
# Potency is read from the fitted curve at half-maximal effect.
SMILES,activation,Potency
CO[C@H]1COC(=O)[C@H](Cc2ccccc2)NC(=O)C/C=C\[C@@H](C)[C@H](OC)COC(=O)C/C=C\[C@@H]1C,25.1% [at 11.4 µM],–
COC(=O)[C@@]1(Cc2ccc(F)cc2)[C@H]2c3cc(C(=O)N(C)C)n(CCc4c[nH]c5ccc(OC)cc45)c3C[C@H]2CN1C(=O)c1ccccc1,3.36%,–
N#CCCN1CCN(S(=O)(=O)c2ccc(S(=O)(=O)NC3CC3)cc2)CC1,2.86%,–
COc1ccc(C)c(Cn2c(-c3nonc3N)nc3ccccc32)c1,–,25.1 µM (active)
CC(=O)c1cnc(Nc2nc(C)c3cc(C)ccc3n2)nc1C,-1.78%,–
COc1ccc(/C=C/NC(=O)Cc2ccc(OC)c(OC)c2)cc1,28.5% [at 11.4 µM] and 7.24% [at 11.4 µM],–
Cc1ccccc1NC(=O)c1cnn(-c2ccccc2)c1NC(=O)c1ccco1,5.37%,–
Cc1noc(C)c1S(=O)(=O)N(CC(=O)Nc1ccc2c(c1)OCCO2)c1ccc(C(C)C)cc1,20.2%,–
Fc1ccc(Cn2nnnc2C(c2cccs2)N2CCCCCC2)cc1 (centres undefined),–,31.6 µM (active)
CC(C)[C@@H](OCc1ccccc1)[C@H](C)/C=N\OC[C@@H](C)[C@H](OCc1ccccc1)C(C)C,2.03% [at 11.4 µM],–
CC(Sc1nc2ccccc2c(=O)n1Cc1ccco1)C(=O)c1ccccc1 (centres undefined),–,15.8 µM (active)
O=S(=O)(NCC1CCCO1)c1ccc2ccccc2c1 (centres undefined),28.1%,–
Cc1ccc(S(=O)(=O)NCC(=O)OCC(=O)N2CCc3ccccc32)cc1,-6.34%,–
Fc1ccccc1C(c1nnnn1Cc1ccc2c(c1)OCO2)N1CCN(Cc2ccccc2)CC1 (centres undefined),-1.23%,–
C#CCC(C(=O)OC)(C(=O)OC)C(C[N+](=O)[O-])c1ccccc1 (centres undefined),-0.955% [at 11.4 µM],–
CCCOC(=O)c1[nH]c2c(c1C)C(=O)CC(c1cc(OC)c(OC)c(OC)c1)C2 (centres undefined),–,15.8 µM (active)
CC1(C)S[C@@H]2[C@@H](NC(=O)[C@@H](N)c3ccccc3)C(=O)N2[C@H]1C(=O)O,-1.13%,–
CCCN(CCC)C(=O)C1c2ccccc2Oc2ccccc21,–,12.6 µM (active)
COc1ccc(C2C(C(=O)Nc3ccccc3OC)=C(C)Nc3nnnn32)c(OC)c1 (centres undefined),5.5%,–
COc1ccc(CCNC(=O)c2cc3sccc3n2C)cc1OC,14.3%,–
C=CCOC(=O)C(C(C)=O)C(NC(=O)OC)c1ccccc1 (centres undefined),4.24% [at 11.4 µM],–
CCCC[C@@H]1C[C@H]1C(NC(=O)c1ccc(-c2ccccc2)cc1)c1ccc(-c2ccccc2)cc1 (some centres undefined),1.42%,–
COc1ccc2c(c1)C(C)=CC(C)(C)N2C(=O)CNCc1ccc2c(c1)OCO2,–,25.1 µM (active)
CN(C)c1ccc(NC(=O)c2ccncc2)c2ccccc12,-2.48%,–

SMILES,activation,Potency
Cc1ccc(C(=O)NC2CC(C)(C)NC(C)(C)C2)c(C)c1,0.884%,–
O=C(c1ccncc1)N1CCC2(CCCN(C(c3ccccc3)c3ccccc3)C2)CC1,–,10 µM (active)
CC(=O)Nc1ccc(N2CCOCC2)c(C(=O)Nc2cccc(C)c2)c1,-0.0802%,–
Cn1c(SCC(=O)c2cccs2)nnc1-c1ccco1,-17.6%,–
Cc1nc(C)c(C(=O)Nc2cccc(C)c2C)o1,7.93%,–
O=C(Nc1ccc(Oc2ccccc2)cc1)c1ccco1,9.26%,–
CCc1c(C)sc(NC(=O)OC)c1C(=O)N1CCOCC1,-1.6%,–
COCCn1c(CN2CCC(Cc3ccccc3)CC2)nc2c1c(=O)n(C)c(=O)n2C,24.7%,–
COCc1nnc(NC(=O)CS(=O)(=O)Cc2ccccc2)s1,0.984%,–
CCOc1ccc(CN(Cc2ccco2)C(c2cccs2)c2nnnn2C(C)(C)C)cc1 (centres undefined),21.3%,–
CCC(=O)c1cc2c(cc1NC(=O)c1cccs1)OCCO2,-57.7%,–
C=CCOc1ccc(/C=N/n2cncn2)cc1OC,-4.54%,–
O=C(CNC(=O)c1ccc(Cl)cc1Cl)NCC(=O)Nc1ccccc1N1CCOCC1,2.72%,–
O=c1c(CCc2ccccc2)nc2cncnc2n1C1CC1,2.16%,–
C[C@@H]1/C=C\CC(=O)OC[C@H]2O[C@@H](C=C[C@@H]2O)[C@H](C)/C=C\CC(=O)OC[C@H]2O[C@H]1C=C[C@@H]2O,-6.65% [at 11.4 µM],–
Cc1cccc(OCc2nnc(SCc3nc4cc(C(F)(F)F)ccc4c(=O)[nH]3)o2)c1,2.42%,–
Cn1nnnc1SCC(=O)N1CCN(Cc2ccccc2)CC1,-19.6%,–
C(=C\c1ccccc1)/CSc1nnc(-c2cccnc2)n1Cc1ccco1,–,15.8 µM (active)
Cc1cc(OCC(=O)O)c(Cl)cc1Cl,18.1% [at 11.4 µM],–
CCOC(=O)c1ccc(COC(=O)c2cc(=O)[nH]c3ccccc23)o1,3.05%,–
CCOc1ccc(C(CC(=O)O)NC(=O)COc2ccccc2)cc1 (centres undefined),22.8%,–
COc1ccc(NC(=O)N2CC3(CCN(C(=O)c4cccn4C)CC3)C2)cc1,5.6%,–
CN1CCN(c2ccc(NC(=O)COc3ccc(Cl)cc3Cl)cc2)CC1,-35.6%,–
COc1ccccc1N(C(=O)Cn1nnc2ccccc21)C(C(=O)NCc1ccco1)c1ccc(C)o1 (centres undefined),–,3.98 µM (active)

SMILES,activation,Potency
CCC(c1nnnn1C1CCCC1)N(Cc1cccs1)Cc1cc2cccc(C)c2[nH]c1=O (centres undefined),24.4%,–
CN(C)CCCCNC(=O)c1ccc(Cc2nc3ccccc3[nH]2)cc1,3.13%,–
COC(=O)Cn1cc(C(=O)c2cccs2)c2ccccc21,18.6%,–
COc1ccc(OC)c(C(=O)c2coc3ccc(O)c(CN4CCOCC4)c23)c1,17.1%,–
Cc1ccc(OCC(=O)Nc2ccc(-c3nnc(-c4ccco4)o3)cc2)cc1,21.5%,–
Cc1cc2c(cc1C)NC1=C(N2)O[C@H](c2c[nH]c3ccc(COc4ccccc4)cc23)C1=O,3.07% [at 11.4 µM],–
COc1ccc(CCn2nnnc2C(c2ccccc2)N2CCN(C)CC2)cc1OC (centres undefined),26.2%,–
COC(=O)[C@@]1(Cc2ccc(OC)cc2)[C@H]2c3cc(C(=O)N4CCCC4)n(Cc4ccc(OC(F)(F)F)cc4)c3C[C@H]2CN1C(=O)c1ccccc1,–,2.51 µM (active)
CC(Cc1ccccc1)C(=O)N(C)Cc1ccccc1 (centres undefined),16.5%,–
Cc1ccc(C(=O)CSc2nnc(Cn3nnc4ccccc43)n2C)cc1,1.67%,–
Cc1cc(C)c(C#N)c(SCc2ccccc2C(=O)O)n1,5.96%,–
N#Cc1nc(COc2ccc(Cl)cc2)oc1N1CCCC1,–,15.8 µM (active)
CCOC(=O)CCC(=O)OCC(=O)NC(C)C1CC2CCC1C2 (centres undefined),5.54%,–
CN(C(=O)c1ccccn1)c1nnc(-c2ccccn2)s1,-4.34%,–
CC(=O)NC(C)c1nc2ccccc2n1Cc1ccccc1F (centres undefined),11.7%,–
O=C(NC(Cc1ccccc1)C(=O)N1CCCC1C(=O)O)c1ccccc1 (centres undefined),-0.0027%,–
CC[C@@H]1Cc2cc(O)ccc2C2=C1c1ccc(O)cc1C[C@H]2CC,–,6.31 µM (active)
CCN(CC)CCCCn1c(-c2ccccc2)nc2c(N3CCOCC3)nc(C)nc21,25%,–
COCc1nc2ccccc2n1Cc1ccccc1Br,–,31.6 µM (active)
O=C(CCSc1ccccc1)NCCSc1ccccn1,15.3%,–
COc1ccc(/C=C/NC(=O)c2ccc(OC)cc2)cc1,-3.02% [at 11.4 µM],–
COc1ccc(OC)c(C(=O)c2coc3ccc(OC)cc23)c1,–,10 µM (active)
O=C(Cn1nc(C(F)(F)F)c2c1CCC2)NCc1ccc(F)cc1,14.7%,–
COc1ccc(-c2nc(CS(=O)CC(=O)N3CCc4ccccc4C3)c(C)o2)cc1 (centres undefined),-0.822%,–

SMILES,activation,Potency
CC(Cc1cccs1)NC(=O)NC1CCCCC1 (centres undefined),6.28%,–
CC(C)N(CCNC(=O)c1ccc(-n2c(=O)c(=O)[nH]c3ccccc32)cc1)C(C)C,-3.64%,–
COC(=O)[C@@]1(Cc2ccc(F)cc2)[C@H]2c3cc(C(=O)N4CCCC4)n(C[C@H](O)CO)c3C[C@H]2CN1C(=O)c1ccccc1,12.9%,–
CCCNC(=O)OC[C@@H]1O[C@H](c2ccccc2)C=C[C@@H]1Oc1ccc(OC)cc1,1.38% [at 11.4 µM],–
COC(=O)[C@@]1(Cc2ccc(F)cc2)[C@H]2c3cc(C(=O)N4CCCC4)n(Cc4ccc(OC(F)(F)F)cc4)c3C[C@H]2CN1C(=O)c1ccccc1,–,1.58 µM (active)
O=C(O)c1ccc(Cl)c(S(=O)(=O)Nc2ccccc2Cl)c1,5.29%,–
CC(C)C(c1nnnn1C1CCCC1)N1CCN(c2ccccc2F)CC1 (centres undefined),–,15.8 µM (active)
NC(=O)COc1ccc2c3c(c(=O)oc2c1)CCCCC3,-1.24%,–
COc1ccc(CNc2ncncc2-c2ccccc2OC)c(OC)c1,–,25.1 µM (active)
COCCNc1cc(-c2c(C)noc2C)ncn1,2.35%,–
Cc1ccc(C(=O)CSc2nc3ccccc3c(=O)n2N)o1,13.4%,–
O=C(COc1ccc2c3c(c(=O)oc2c1)CCC3)NC1CCCCC1,25.1%,–
CCOC(=O)c1cc2cc(-c3c(C(=O)OCC)oc4cc(O)cc(O)c4c3=O)ccc2o1,-9.15%,–
COc1ccc(C(=O)NC(=O)CSc2nnc(-c3ccco3)n2-c2ccccc2)cc1,24.9%,–
Fc1ccc(-c2nnc3sc(-c4ccc5c(c4)OCO5)nn23)cc1,23.4%,–
O=C(CN1C(=O)CSc2ncccc21)N1CCOCC1,-3.29%,–
COc1ccc2[nH]c(=O)c(CN(CC3CCCO3)C(=O)Nc3ccccc3)cc2c1 (centres undefined),7.93%,–
CCC(C)(C)n1nnnc1C(c1cccs1)N1CCN(c2nc3ccccc3s2)CC1 (centres undefined),–,3.16 µM (active)
c1ccc(-c2cc(-c3nnc4sc(-c5ccccn5)nn34)[nH]n2)cc1,–,25.1 µM (active)
COC(=O)CSC1=C(C#N)C(c2ccccc2OC)C(C(=O)OC)C(=O)N1 (centres undefined),-3.31% [at 11.4 µM],–
Cc1cc(NC(=O)Cn2nc(C(F)(F)F)c3c2CCCC3)no1,-0.746%,–
CC(Sc1nncn1C)C(=O)Nc1ccccc1-c1ccccc1 (centres undefined),10.9%,–
